Source: PubChem
Sampled rows, rich in hits. Any-hit rate of the full collection: about 19%.
Pf growth 96h = P. falciparum growth inhibition at 96 hour, primary screen for plastid delayed-death inhibitors. P. falciparum luciferase reporter growth, 96 h. Potency, µM (series often up to 28.7 µM), for the others: top-dose activity change, negative = inhibition, hits mostly inhibitors. 6.9% of 320,000 active. AID 504834; note: potency is the fitted concentration of half-maximal effect; % is set by controls: 0 for no effect and ±100 for the full control effect
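Erythrocytes infected with luciferase-expressing P. falciparum were dispensed at 2% hematocrit and 0.05% parasitemia (final), then incubated with compounds 96 hours at 37 C in 5% CO2. Luminescence after detection reagent addition reported growth.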
Pf growth 48h = P. falciparum growth inhibition at 48 hours (one generation) | AID 504832 | 5.9% of 310,000 active | P. falciparum luciferase growth in erythrocytes, 48 h | Potency, µM (top dose mostly 28.7 µM), inactives show top-dose activity change, negative = inhibition, actives largely listed as inhibitors; note: potency is the fitted concentration of half-maximal effect; % is set by controls: 0 for no effect and ±100 for the full control effect
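A one-generation exposure of luciferase-tagged malaria parasites in RPMI 1640/Albumax erythrocyte culture, 37 C and 5% CO2. Inhibition is inferred from decreased luminescence after adding detection reagent.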
MARV entry inh = Marburg virus entry inhibition; Marburg virus pseudotyped entry inhibition, cell reporter; Potency, µM (titrated, usually from 37.8 µM), without a hit: at the top dose activity change, negative = inhibition, usual class: inhibitors; 1.8% of 300,000 active; AID 540276; calls by dose curve; tested in HEK293 cells; note: potency is the fitted concentration of half-maximal effect; % is set by controls: 0 for no effect and ±100 for the full control effect
CHX counter = affects cycloheximide protein synthesis inhibition readout, counter-screen. max response, %. AID 2314. cell reporter, cycloheximide protein synthesis inhibition counterscreen. 12% of 300,000 active; in the data active = max response mostly above about 13%, no sharp cut-off; inactive = mostly below about 14%; note: read at 38.3 µM for the half of the compounds with a filed dose; 0% is about no effect
Shiga toxin inh = blocks Shiga toxin action in Vero cells. AID 2315. 9.2% of 290,000 active. inhibition, % at 38.7 µM. Vero cells, Shiga toxin protein synthesis inhibition reporter; in the data active = inhibition mostly above about 28%, no sharp cut-off; inactive = mostly below about 43%; note: 0% is about no effect
LASV entry inh = inhibitors of Lassa virus binding or cell entry | 1.2% of 300,000 active | Lassa virus pseudotype entry inhibition, cell reporter | Potency, µM (doses to about 37.9 µM), for the others: top-dose activity change, negative = inhibition, usual class: inhibitors; calls by dose curve; tested in HEK293 cells; note: potency is the fitted concentration of half-maximal effect; % is set by controls: 0 for no effect and ±100 for the full control effect; nearly all actives have a fitted effect of over 50% in size
An asterisk follows results filed as active; ? = inconclusive; / = not tested or not shown; [ ] = remark or other dose. Unless noted, calls come from the whole dose curve; as a rule, active = well fitted inhibition curve with a large enough effect; inconclusive = small, poorly fitted or top-dose-only effect, or another doubt; inactive = no such curve, though single readings can be large or run the other way.

SMILES | Pf growth 96h | Pf growth 48h | MARV entry inh | CHX counter | Shiga toxin inh | LASV entry inh
COc1ccc(S(=O)(=O)N2CCCCC2)cc1NC(=O)c1ccc(N2CCCC2=O)cc1 | ? | 9.3µM* | / | / | / | /
O=C(NCCCN1CCOCC1)c1ccc(CS(=O)(=O)Cc2ccccc2Cl)o1 | 5% | 27% | 5% | 1 | -10 | 2%
CC1CCN(c2nc3ccc(C(=O)NCCCN4CCCCC4C)cc3s2)CC1 (configuration not stated) | 3% | -10% | / | 29* | 34* | /
O=C(Nc1ccc2c(c1)OCCO2)c1ccc(Br)s1 | 10% | 226% | 7.9µM* | 55* | 40* | 5.6µM*
O=C(COC(=O)CCC(=O)c1cccs1)NC1CCCCC1 | ? | 4% | / | / | / | /
CCCCn1c(O)c(C(C)=NCCc2c[nH]c3ccccc23)c(=O)[nH]c1=O | ? | ? | / | 2 | -3 | /
CCN(c1ccccc1)S(=O)(=O)c1ccc(N2CCN(c3ccc(O)cc3)CC2)nc1 | / | / | ? | / | / | 7.9µM*
COc1ccc(CCNC(=O)CN(c2cc(OC)ccc2OC)S(=O)(=O)c2ccccc2)cc1 | 9% | 9.3µM* | ? | -10 | -7 | ?
O=C(Nc1ccc(N2CCN(Cc3ccccc3F)CC2)cc1)c1ccc([N+](=O)[O-])o1 | ? | 1.9µM* | ? | 3 | -7 | -13%
CCOC(=O)c1ccc(N2C(=O)c3n[nH]c(-c4ccco4)c3C2c2cccc([N+](=O)[O-])c2)cc1 (configuration not stated) | 57% | 8.3µM* | 5µM* | -2 | -18 | ?
COC(=O)c1ccc(/C=C2\Oc3ccccc3NC2=O)cc1 | ? | 101% | / | 15* | 29 | /
CC1CCN(C(=O)CSc2nnc(-c3ccco3)o2)CC1 | -1% | / | / | -3 | -2 | /
CC1=NN=C(c2ccc(N)cc2)c2cc3c(cc2C1)OCO3 | ? | 12µM* | ? | / | / | ?
CCc1ccccc1NC(=O)CNC(=O)c1cn(Cc2ccccc2)nc1-c1cccnc1 | 5.9µM* | ? | ? | / | / | 10%
Cc1nn(Cc2ccccc2Cl)c(Cl)c1/C=C/C(=O)OCC(=O)NC1CCS(=O)(=O)C1 (configuration not stated) | 12% | ? | ? | -3 | -8 | 6%
O=C(c1nc2ccc(Cl)cn2c1CN1CCC(O)CC1)N1CCc2ccccc2C1 | -24% | ? | / | -2 | -9 | /
O=C(CSc1nccn1-c1ccccc1)N1CCc2ccccc21 | ? | / | ? | 14 | 15 | 0%
CCCN(C(=O)C(NC(=O)c1ccccc1)C(C)C)c1c(N)n(Cc2ccccc2)c(=O)[nH]c1=O (configuration not stated) | ? | ? | -1% | / | / | 12%
O=C(COc1ccccc1Cl)NC1CC1 | ? | 22% | / | 12 | 92* | /
O=C(/C=C/c1cccs1)Nc1ccc(Br)cn1 | 328% | 274% | ? | 43* | 60* | ?
COc1ccc2nc(N3CCCC(C(=O)NCCc4ccc(OC)c(OC)c4)C3)sc2c1 (configuration not stated) | ? | 0% | ? | 17* | 95* | /
Nc1c(C(=O)N2CCCC2)sc2nc(-c3ccccc3)ccc12 | 100% | 135% | ? | 39* | 75* | 0%[46.1 µM]
CCN(C(=O)c1ccco1)C1C2CC3CC(C2)CC1C3 (configuration not stated) | 0% | -14% | / | -4 | -4 | /
CC(=O)N1CCN(C2=Nc3cccc4cccc2c34)CC1 | / | / | -11% | 8 | 12 | 27%
Cc1ccc(-n2c(SCC(=O)c3c(N)n(C)c(=O)n(C)c3=O)nc3sc4c(c3c2=O)CCCC4)c(C)c1 | 0.83µM* | 1.2µM* | ? | -3 | -5 | -7%
SMILES | Pf growth 96h | Pf growth 48h | MARV entry inh | CHX counter | Shiga toxin inh | LASV entry inh
O=C1[C@H]2[C@@H](c3ccc(Cl)cc3)N3C(=O)N(c4cccc(Br)c4)C(=O)[C@@]3(Cc3ccc(Cl)cc3)[C@H]2C(=O)N1C1CCCCC1 | 12µM* | ? | / | 3 | 14 | /
COc1cc(NC(=O)CN2C(=O)C(=O)N(CC(C)C)C2=O)cc(OC)c1 | 14% | ? | 7% | / | / | 8%
COc1ccc(-n2nc(C(=O)NCC(=O)N3CCCC3)c3ccccc3c2=O)cc1 | ? | 5% | 19%[46.1 µM] | -2 | 15 | /
CCCNC(=O)CCCN1C(=O)c2ccccc2Sc2ncccc21 | ? | -8% | / | 4 | -4 | /
COc1ccc(CNC(=O)c2ccc(SC)cc2OC)cc1 | ? | ? | -1% | 1 | -8 | -14%
COc1ccc(Cc2nnc(NC(=O)c3ccccc3[N+](=O)[O-])s2)cc1 | 4% | 12% | / | 1 | -10 | /
CCN(CC)C(=O)c1cc2c(=O)n3ccccc3nc2s1 | 101% | / | / | 22 | 38 | /
CCSc1nnc2c(n1)OC(c1ccc(C)s1)Nc1ccccc1-2 (configuration not stated) | / | / | 13%[46.1 µM] | / | / | ?
O=C1C(=O)N(Cc2cccnc2)C(c2ccccn2)/C1=C(/O)c1ccccc1 (configuration not stated) | 29% | / | 13% | 1 | -9 | 9%
O=C1CC(N2CCOCC2)C(=O)N1c1ccc(Cl)cc1 (configuration not stated) | 0% | 7.4µM* | / | -4 | -6 | /
O=C(CSc1ncnc2sc3c(c12)CCCC3)NC1CCS(=O)(=O)C1 (configuration not stated) | / | / | 5% | / | / | -17%
CCCCN(CCCC)S(=O)(=O)c1ccc(C(=O)Nc2nnc(COC)o2)cc1 | 72% | ? | ? | -2 | 12 | ?
Oc1ccc(-c2nnc(SCC3CCCCC3)o2)cc1 | ? | 103% | 24% | 22* | 82* | 0%
O=C(CSCc1ccccc1)Nc1cccc(C(=O)Nc2ccc(C(=O)O)cc2)c1 | 3% | -2% | -5% | 0 | -7 | 2%
O=C(c1cc(-c2ccc(F)cc2)on1)N1CCCCCC1 | 15µM* | 174% | ? | 46* | 115* | ?
O=C(NCc1ccco1)C(c1ccco1)N(Cc1cccs1)C(=O)Cn1nnc2ccccc21 (configuration not stated) | -11% | ? | 1% | 19* | 52* | ?
O=C(NCCc1c[nH]c2ccccc12)c1ccc2c(c1)OCO2 | 299% | 177% | ? | 54* | 108* | -7%[46.1 µM]
CC(C)Cc1nnc(NC(=O)CCC(=O)N2CCN(c3ccc([N+](=O)[O-])cc3)CC2)s1 | ? | ? | / | -3 | 24 | /
CCCC[n+]1ccn(-c2nc3ccccc3nc2[N-]S(=O)(=O)c2cccs2)c1 | 5.9µM* | ? | -10%[46.1 µM] | 2 | 11 | 18%
COc1ccc(CCC(=O)NNC(=O)Cn2nc(C)cc2C)cc1 | 9% | 5% | -1%[46.1 µM] | -1 | 5 | 6%[46.1 µM]
Cc1ccc(C(=O)COC(=O)c2cccc(NC(=O)c3ccc([N+](=O)[O-])cc3[N+](=O)[O-])c2)cc1 | 195% | -64% | ? | 36* | 136* | ?
CCN(CC)S(=O)(=O)c1ccc(NC(=O)c2cccs2)cc1 | ? | -12% | -20%[46.1 µM] | 16 | 1 | ?
